Measured values taken from PubChem BioAssay (EPA / NIEHS).
“And” between values parts separate entries of the source, which are not always exact repeats. Identical values can stand only once. The source made the active and inactive calls. The calls were made as follows: active = hit-call score of the fitted dose curve at least 0.9, where 1 is the maximum; inactive = score below 0.9.

What follows are compounds tested on CD38, CD38 (gene 952) (assay: BSK_SAg_CD38: BioMAP Diversity Plus: SAg Assay for CD38 Biomarker Activity (AID 2283087)). Settings: primary human HUVEC with PBMC; actives raise or lower the signal.
Procedure: BSK_SAg is a cell-based, multiplexed-readout assay that uses umbilical vein endothelium and peripheral blood mononuclear cells, a human vascular primary cell co-culture, with measurements taken at 24 hours after chemical dosing in a 96-well plate.BSK_SAg_CD38 is one of 10 assay component(s) measured or calculated from the BSK_SAg assay. It is designed to make measurements of enzyme-linked immunosorbent assay, a form of binding reporter, as detected with fluorescence intensity signals by Enzyme-linked immunosorbent assay technology.Data from the assay component BSK_SAg_CD38 was analyzed into 1 assay endpoint. This assay endpoint, BSK_SAg_CD38, was analyzed with bidirectional fitting relative to DMSO as the negative control and baseline of activity. Using a type of binding reporter, gain or loss-of-signal activity can be used to understand changes in the signaling as they relate to the gene CD38. Furthermore, this assay endpoint can be referred to as a primary readout, because this assay has produced multiple assay endpoints where this one serves a signaling function. To generalize the intended target to other relatable targets, this assay endpoint is annotated to the cytokine intended target family, where the subfamily is other cytokine.
The levels of cell surface (or secreted, indicated by the prefix "s") biomarker endpoints were measured by ELISA. Overt cytotoxicity to cells in confluent adherent cultures (all systems other than the BT system) was assessed by measuring total protein levels using sulforhodamine B (SRB) staining in parallel cultures at the time of biomarker measurements, indicated as SRB endpoints. For proliferation assays for adherent cell types, individual cell types are cultured at sub-confluence and relative cell numbers quantified by SRB staining at time points optimized for each system (48 h: 3C and CASM3C systems; 72 h: BT and HDF3CGF systems; 96 h: SAg system). SRB was performed by staining cells with 0.1% SRB after fixation with 10% TCA and reading wells at 560 nm.Viability and proliferation of PBMC (T cells) was quantified by Alamar Blue reduction for the SAg and BT systems. For PBMC viability (referred to as PBMC Cytotoxicity within the assay endpoint names), cells were plated (75,000/well in a 96-well plate) and then chemical samples added for 1 h before addition of activators, SEB and TSST-1 (20 ng/mL final concentration each). Cells were incubated for 90 h. Then, Alamar Blue (20 uL/well) (Invitrogen, Cat DAL1100) was added for 6 h, and the plates were read with a fluorescence microplate reader at 546/580 nm (excitation/emission). For PBMC proliferation, cells were plated and activated as above but incubated for only 16 h prior to addition of Alamar Blue. Plates were read after 6 h.

SMILES | AC50 | outcome
CCCCCCCCCCCC(C)=O | 31.6 µM (active) | 
C=CC(=O)OCCCCCCCC(C)C |  | inactive
CC=C(C)C=CC=C(C)C | 13.7 µM (active) | 
CCOC(=O)/C=C\C(=O)OCC |  | inactive
Cc1ccc([N+](=O)[O-])cc1N |  | inactive
CCCCCCOC(=O)CCCCC(=O)OCCCCCC |  | inactive
Fc1ccc(Br)cc1 |  | inactive
CCCCCCC=O |  | inactive
CCCCCCCCC(CO)CCCCCC (stereo not given) |  | inactive
c1ccc2c(c1)[nH]c1ccccc12 |  | inactive
CC1(C)CC(O)CC(C)(C)N1[O] |  | inactive
C1CNCCN1 |  | inactive
C=CC(=O)NCOCCCC |  | inactive
CCOC(=O)C1=NOC(c2ccccc2)(c2ccccc2)C1 |  | inactive
CC(C)[N+](C)(CCOC(=O)C1c2ccccc2Oc2ccccc21)C(C)C |  | inactive
Oc1c(Cl)cc(Cl)c(Cl)c1Cl | 20 µM (active) | 
C[N+](C)(C)CCCNS(=O)(=O)C(F)(F)C(F)(F)C(F)(F)C(F)(F)C(F)(F)C(F)(F)C(F)(F)C(F)(F)F |  | inactive
CCCC(C)C(=O)OCC (stereo not given) |  | inactive
Oc1ccc(/C=C/c2cc(O)cc(O)c2)cc1 |  | inactive
c1ccc2sc(SSN3CCOCC3)nc2c1 | 20 µM (active) | 

SMILES | AC50 | outcome
CCCCC1C(=O)N(c2ccccc2)N(c2ccccc2)C1=O |  | inactive
Cc1c(O)cccc1O |  | inactive
CCN1CN(CC)CN(CC)C1 |  | inactive
COc1ccc(C(=O)c2ccccc2)c(O)c1 |  | inactive
O=C(O)C(F)(F)C(F)(F)C(F)(F)C(F)(F)C(=O)O |  | inactive
CCc1cccc(C)c1N(C(=O)CS(=O)(=O)O)C(C)COC (stereo not given) |  | inactive
O=C1CCCCCCCCCCCN1 |  | inactive
C=CC(=O)OCC(C)OCC(C)OCC(C)OC(=O)C=C (stereo not given) | 7.74 µM (active) | 
Clc1cc(Cl)c(Cl)c(Cl)c1Cl |  | inactive
C=CC(=O)NC(C)(C)C |  | inactive
Nc1cccc(N)n1 |  | inactive
CC/C=C\CCOC(=O)c1ccccc1O | 31 µM (active) | 
CC(CCC(=O)O)(c1ccc(O)cc1)c1ccc(O)cc1 |  | inactive
CC(C)C(=O)OCCc1ccccc1 |  | inactive
CC=C(C)C(C)=O |  | inactive
Nc1nc(N)nc(-c2ccccc2)n1 |  | inactive
O=C1CCCCCCCCCCC1 |  | inactive
c1ccc(Nc2cccc3ccccc23)cc1 | 30.4 µM (active) and 31.1 µM (active) | 
Oc1ccccc1Cc1ccccc1O |  | inactive
CC(Cl)COP(=O)(OCC(C)Cl)OCC(C)Cl (stereo not given) |  | inactive
